{
  "source": "the supplement of paper PMC4466236",
  "note": "Whole data set: some 33,000 sequences, median “E-score (dimensionless, -0.5 to 0.5)” near -0.058, cut for the highest 2% near 0.35. The sample as a whole holds a higher share of the highest values than the screen did.",
  "data": [
    {"test_system": "MvaT", "assay": "PBM 8-mer E-score (mean of HK and ME arrays) (E-score (dimensionless, -0.5 to 0.5)); higher = stronger relative binding preference", "method": "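Protein binding microarray: GST-tagged full-length MvaT (P. aeruginosa PAO1) bound to two universal double-stranded 60-mer arrays (ME and HK), each with a constant 25-mer primer and a variable 35-mer region covering all 8-mers. The 8-mer E-score (rank-based, range -0.5 to 0.5, >0.45 = specific binding) is the mean of the two arrays.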", "values": [
      {"sequence": "GTATACAA", "PBM 8-mer E-score": 0.319},
      {"sequence": "CTAAATAA", "PBM 8-mer E-score": 0.365},
      {"sequence": "CATAATTC", "PBM 8-mer E-score": 0.223},
      {"sequence": "AAATATTA", "PBM 8-mer E-score": 0.438},
      {"sequence": "ATATAAAA", "PBM 8-mer E-score": 0.431},
      {"sequence": "AGAAAGGG", "PBM 8-mer E-score": -0.151},
      {"sequence": "TACGAGGA", "PBM 8-mer E-score": -0.05},
      {"sequence": "AGTTATAA", "PBM 8-mer E-score": 0.43},
      {"sequence": "ACAAGTTA", "PBM 8-mer E-score": 0.338},
      {"sequence": "ACTAACTC", "PBM 8-mer E-score": 0.118},
      {"sequence": "CTAAAAAA", "PBM 8-mer E-score": "0.0548"},
      {"sequence": "AGCGCGCG", "PBM 8-mer E-score": -0.184},
      {"sequence": "GTTATAAC", "PBM 8-mer E-score": 0.434},
      {"sequence": "CAATTCTA", "PBM 8-mer E-score": 0.109},
      {"sequence": "GCTCTCGA", "PBM 8-mer E-score": -0.0844},
      {"sequence": "ATTAATTC", "PBM 8-mer E-score": 0.415},
      {"sequence": "AACTTTAC", "PBM 8-mer E-score": 0.275},
      {"sequence": "ACTATTTG", "PBM 8-mer E-score": 0.258},
      {"sequence": "AAGTAATG", "PBM 8-mer E-score": 0.276},
      {"sequence": "ATGTATAC", "PBM 8-mer E-score": 0.332},
      {"sequence": "GTTATACA", "PBM 8-mer E-score": 0.281},
      {"sequence": "GAACGTTA", "PBM 8-mer E-score": 0.207},
      {"sequence": "CTTATTCA", "PBM 8-mer E-score": 0.194},
      {"sequence": "ACATCTTC", "PBM 8-mer E-score": 0.185},
      {"sequence": "TAGTATAA", "PBM 8-mer E-score": 0.384},
      {"sequence": "CGTATATC", "PBM 8-mer E-score": 0.143},
      {"sequence": "GATATAGA", "PBM 8-mer E-score": 0.206},
      {"sequence": "AATGGTTC", "PBM 8-mer E-score": -0.0396},
      {"sequence": "AATAATGC", "PBM 8-mer E-score": 0.384},
      {"sequence": "GTGACCCA", "PBM 8-mer E-score": -0.143},
      {"sequence": "CGTATATA", "PBM 8-mer E-score": 0.378},
      {"sequence": "GATGTTAA", "PBM 8-mer E-score": 0.277},
      {"sequence": "GATACTAA", "PBM 8-mer E-score": 0.213},
      {"sequence": "ATCTTCAA", "PBM 8-mer E-score": 0.0478},
      {"sequence": "CATTATAA", "PBM 8-mer E-score": 0.389},
      {"sequence": "GTAGTTAA", "PBM 8-mer E-score": 0.283},
      {"sequence": "AACGCTTA", "PBM 8-mer E-score": 0.0532},
      {"sequence": "GTAATATA", "PBM 8-mer E-score": 0.436},
      {"sequence": "ACTATTAG", "PBM 8-mer E-score": 0.26},
      {"sequence": "AAGAGTGA", "PBM 8-mer E-score": 0.00575},
      {"sequence": "ATGGAGTA", "PBM 8-mer E-score": 0.0119},
      {"sequence": "AGGCTTAG", "PBM 8-mer E-score": -0.104},
      {"sequence": "AACAAGAT", "PBM 8-mer E-score": 0.164},
      {"sequence": "AGGCCATC", "PBM 8-mer E-score": -0.264},
      {"sequence": "GCATACCC", "PBM 8-mer E-score": 0.0205},
      {"sequence": "ATCCGAGG", "PBM 8-mer E-score": -0.119},
      {"sequence": "GTAATTTA", "PBM 8-mer E-score": 0.388},
      {"sequence": "TAAATGTA", "PBM 8-mer E-score": 0.359},
      {"sequence": "AATTATCT", "PBM 8-mer E-score": 0.296},
      {"sequence": "GTACATTA", "PBM 8-mer E-score": 0.308},
      {"sequence": "CGTTAATC", "PBM 8-mer E-score": 0.127},
      {"sequence": "TAAAGTTA", "PBM 8-mer E-score": 0.315},
      {"sequence": "CAAGTTAA", "PBM 8-mer E-score": 0.332},
      {"sequence": "AGTCTAAC", "PBM 8-mer E-score": 0.049},
      {"sequence": "CATTAACA", "PBM 8-mer E-score": 0.274},
      {"sequence": "CTTTTAAC", "PBM 8-mer E-score": 0.314},
      {"sequence": "AGCGGTGG", "PBM 8-mer E-score": -0.209},
      {"sequence": "CCTACCTC", "PBM 8-mer E-score": -0.226},
      {"sequence": "CCGCAAGA", "PBM 8-mer E-score": -0.078},
      {"sequence": "ATTTAAAG", "PBM 8-mer E-score": 0.354},
      {"sequence": "GGTATACA", "PBM 8-mer E-score": 0.201},
      {"sequence": "AATTGTAA", "PBM 8-mer E-score": 0.305},
      {"sequence": "ATAGTTTA", "PBM 8-mer E-score": 0.35},
      {"sequence": "ACAAAATG", "PBM 8-mer E-score": 0.0821},
      {"sequence": "CGAGATCA", "PBM 8-mer E-score": -0.0866},
      {"sequence": "CAGTTATG", "PBM 8-mer E-score": 0.189},
      {"sequence": "GATATTCC", "PBM 8-mer E-score": 0.229},
      {"sequence": "ATGCAGAA", "PBM 8-mer E-score": 0.0633},
      {"sequence": "GGTATTAA", "PBM 8-mer E-score": 0.34},
      {"sequence": "AACATACT", "PBM 8-mer E-score": 0.207},
      {"sequence": "CAATACTC", "PBM 8-mer E-score": 0.106},
      {"sequence": "CTTAAATC", "PBM 8-mer E-score": 0.0452},
      {"sequence": "ACGGACGA", "PBM 8-mer E-score": -0.238},
      {"sequence": "AAGTATAC", "PBM 8-mer E-score": 0.338},
      {"sequence": "AAAACCTT", "PBM 8-mer E-score": 0.103},
      {"sequence": "CGGGACAG", "PBM 8-mer E-score": -0.151},
      {"sequence": "CTGTTAAC", "PBM 8-mer E-score": 0.141},
      {"sequence": "CATTTACA", "PBM 8-mer E-score": 0.339},
      {"sequence": "AAGAAACT", "PBM 8-mer E-score": 0.186},
      {"sequence": "ATCTGTGA", "PBM 8-mer E-score": -0.0144},
      {"sequence": "GAAGTTGA", "PBM 8-mer E-score": 0.0448},
      {"sequence": "AATAATTG", "PBM 8-mer E-score": 0.372},
      {"sequence": "GAGCAGGC", "PBM 8-mer E-score": -0.379},
      {"sequence": "GAAGCATA", "PBM 8-mer E-score": 0.00764},
      {"sequence": "GAGGTAGC", "PBM 8-mer E-score": -0.211},
      {"sequence": "CCAACCGA", "PBM 8-mer E-score": -0.0134}
    ]}
  ]
}
